Hits are enriched below; roughly 0.74% of the tested compounds scored in any of these assays.
LANA DNA inh – blocks KSHV LANA C-terminal domain binding to DNA; inhibition, % at 9 µM; actives 0.078% (n = 340,000); MBP-C-LANA/FAM-LBS DNA binding, fluorescence polarization; AID 504423;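 active means highest replicate inhibition at or above 60% at 9 µM, even if other replicates fall short; inactive means all replicates below 60% inhibition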
Keap1 Nrf2 FP – disrupts human Keap1 binding to Nrf2 peptide | Q14145 | Keap1 Kelch-Nrf2 peptide fluorescence polarization, 1536-well | actives 0.15% (n = 340,000) | AID 504523 | inhibition, % at 9.4 µM; in the data active means inhibition above about 12%;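 further: human Keap1 Kelch domain with fluorescein labeled Nrf2 9mer peptide probe; higher means more block of Keap1 binding to Nrf2 peptide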
Target sequence (Q14145 whole entry, looked up, the tested form may be a part): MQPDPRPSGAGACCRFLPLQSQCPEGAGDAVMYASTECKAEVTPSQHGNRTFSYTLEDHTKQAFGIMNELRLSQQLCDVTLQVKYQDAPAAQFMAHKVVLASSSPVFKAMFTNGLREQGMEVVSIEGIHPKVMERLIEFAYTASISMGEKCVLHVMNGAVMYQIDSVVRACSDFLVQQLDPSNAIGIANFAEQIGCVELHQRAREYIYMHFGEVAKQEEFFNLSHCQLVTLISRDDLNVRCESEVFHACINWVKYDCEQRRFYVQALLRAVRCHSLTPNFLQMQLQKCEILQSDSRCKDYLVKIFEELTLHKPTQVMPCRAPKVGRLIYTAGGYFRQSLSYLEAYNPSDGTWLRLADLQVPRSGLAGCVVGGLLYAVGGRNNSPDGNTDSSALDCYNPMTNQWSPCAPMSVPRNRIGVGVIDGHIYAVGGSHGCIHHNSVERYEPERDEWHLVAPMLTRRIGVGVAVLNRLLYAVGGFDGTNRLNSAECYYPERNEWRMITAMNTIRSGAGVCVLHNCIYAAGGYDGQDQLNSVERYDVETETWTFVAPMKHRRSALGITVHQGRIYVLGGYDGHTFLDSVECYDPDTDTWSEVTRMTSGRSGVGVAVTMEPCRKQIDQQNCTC
E coli Lon inh – E. coli protease La inhibition. P0A9M0. purified E. coli Lon protease, fluorescence polarization. actives 0.42% (n = 360,000). inhibition, % at 7.94 µM; in the data active means inhibition above about 13%, passing the limit was not always enough
RTF Ca sens act – cardiac RTF calcium sensitization | IANBD-labeled TnC RTF fluorescence at EC20 calcium; 0% EC20 calcium, 100% full calcium | actives 0.24% (n = 340,000) | P19429+P45379 | AID 493008 | activation, % at 7.2 µM;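 active means activation above the mean over all tested compounds plus 3 SD, cut at about 30% in these data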;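 further: rise in fluorescence read as greater calcium sensitivity of cardiac thin filaments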
RTF Ca sens inh – cardiac RTF calcium desensitization. P19429+P45379. IANBD-labeled cardiac RTF, Ca2+ fluorescence. inhibition, % at 7.15 µM. actives 0.12% (n = 340,000);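 active means inhibition above the mean inhibition of all tested compounds plus 3 SD, cut at about 17% in these data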;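 further: assay run at fixed EC70 calcium of 1.6 mM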
RTF Ca inh conf – confirmation of inhibitors of cardiac thin filament calcium sensitivity | shares compounds with RTF Ca sens inh | inhibition, % at 7.15 µM | actives 8% (n = 360) | reconstituted cardiac thin filaments, calcium sensitivity fluorescence; in the data active means inhibition above about 18%
Keap1 TSA – binds and thermally shifts human Keap1 Kelch domain; shares compounds with Keap1 Nrf2 FP; Keap1 Kelch thermal shift, delta Tm; active compounds read high; max delta Tm, degrees C; actives 8% (n = 400); in the data active means max delta Tm above about 0.48 degrees C
Sypro dye melt – dye artifact in Keap1 thermal shift counter-screen. 140 tested, under 10 active. delta Tm, degrees C (concentration not given with the values). Sypro Orange dye-only thermal melt, no protein, delta Tm; top dose 26 µM. shares compounds with Keap1 Nrf2 FP;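 active means at highest dose tested, delta Tm positive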
Hits are given with their value; 0 = inactive; - = not tested or not shown; ! = repeats disagree.

SMILES	LANA DNA inh	Keap1 Nrf2 FP	E coli Lon inh	RTF Ca sens act	RTF Ca sens inh	RTF Ca inh conf	others
CCN1/C(=C/c2ccc3ccccc3[n+]2CC)C=Cc2ccccc21	0	0	0	0	17.4	0
O=C(COC(=O)c1cccc(OC(F)F)c1)Nc1cc(S(=O)(=O)N2CCCC2)ccc1Cl	-	-	0	-	-	-
COc1cc(CNC2CCCC2)cc(OC)c1	0	0	0	0	17.7	0
COc1cc2c(ccc3cc(OC)c(OC)c(O)c32)cc1O	0	0	0	0	26.3	0
NNC(=O)c1ccc(COc2ccc3c(c2)CCC3)cc1	0	0	0	0	17.4	0
C/C(=N\NC(=S)NCc1ccccc1)c1ccc(C)o1	0	0	0	0	21	0
O=C(O)c1ccc(CNC(=O)c2ccccc2NC(=O)c2cccc([N+](=O)[O-])c2)cc1	0	0	0	0	18	0
COc1ccccc1N(CC(=O)N/N=C/c1c(O)ccc2ccccc12)S(C)(=O)=O	0	0	0	0	26	0
CCc1cccc(CC)c1NC(=O)COC(=O)CCc1cc(OC)c(OC)c(OC)c1	0	0	0	0	18.6	0
O=C(Nc1ccc2nc(-c3ccco3)c(-c3ccco3)nc2c1)NC1CC1	0	0	0	0	23.6	19.4
O=C(COc1ccc([N+](=O)[O-])cc1)NNC(=O)Nc1ccc([N+](=O)[O-])cc1	0	0	0	0	0	-
Fc1ccc(-c2nc3c4ccccc4ccn3c2Cc2ccsc2)cc1	-	-	0	-	-	-
CN1CCN(/N=C/c2ccc(Br)cc2)CC1	0	0	0	0	20	0
CCc1ccc([C@@H]2C[C@H]3CN(Cc4ccccc4OC)C(=O)[C@]34CCCN24)cc1	0	0	0	0	55.3	0
CCCCNc1nc2c(c(=O)[nH]c(=O)n2C)n1CCCc1ccccc1	-	-	0	-	-	-
CC(C)(C)Cc1c(-c2ccc(C#N)cc2)nc2c(Cl)cc(C(F)(F)F)cn12	-	-	0	-	-	-
O=C(O)c1cc(O)c2c(c1)[C@H]([C@H]1c3cc(C(=O)O)cc(O)c3C(=O)c3c(O[C@@H]4O[C@H](CO)[C@@H](O)[C@H](O)[C@H]4O)cccc31)c1cccc(OC3O[C@H](CO)[C@@H](O)[C@H](O)[C@H]3O)c1C2=O (some centres not stated)	0	0	0	0	53.4	101.8
CC(C)Oc1cccc(NC(=O)C2(C)CCCN2C(=O)C(C)C)c1 (configuration not stated)	-	-	0	-	-	-
O=C(NCC(c1cccs1)N1CCOCC1)c1ccc([N+](=O)[O-])cc1 (configuration not stated)	0	0	0	0	17.4	0
O=S(=O)(O)c1cc(O)c2ccc(Nc3ccccc3)cc2c1	92.2	0	0	0	32.7	0
S=C(NCCCCN(Cc1ccc(Cl)cc1)c1ccc(Br)cn1)NCCCc1cnc[nH]1	-	-	0	-	-	-
CC(C)CC1C(=O)N(Cc2cn(CC3CCCCC3)nn2)CCS(=O)(=O)N1Cc1ccc(-c2ccncc2)cc1 (configuration not stated)	-	-	0	-	-	-
Nc1ncnc(N)c1NC(=O)c1ccc(OCc2ccccc2)cc1	-	-	0	-	-	-
CNc1ccc(-c2cccc([N+](=O)[O-])c2)cn1	-	-	0	-	-	-
CCOc1ccccc1NC(=O)Nc1cccc(NC(C)=O)c1	0	0	0	0	0	-
SMILES	LANA DNA inh	Keap1 Nrf2 FP	E coli Lon inh	RTF Ca sens act	RTF Ca sens inh	RTF Ca inh conf	others
COc1ccccc1N(CC(=O)N1CCN(Cc2ccccc2)CC1)S(=O)(=O)c1ccccc1	-	-	0	-	-	-
O=C(O)c1cccc(-n2cccc2/C=C2/NC(=O)N(c3ccc(Cl)cc3)C2=O)c1	110	19	0	0	75	55	Keap1 TSA=0
CC(C(=O)O)N1C(=O)/C(=C/C=C/c2ccco2)SC1=S (configuration not stated)	103.8	13.4	0	0	86.5	39.5	Keap1 TSA=0.77;Sypro dye melt=0
CCOC(=O)C1(C)CCCN1C(=O)c1ccc(OC)c(OC)c1 (configuration not stated)	-	-	0	-	-	-
Cc1ccc2nc(-c3ccc(SCC(=O)Nc4ccc5c(c4)OCCO5)nc3)[nH]c2c1	0	0	0	0	0	-
Cc1nc(-[n+]2nc(-c3ccncc3)nn2-c2ccccc2)sc1C	-	-	0	-	-	-
CCOC(=O)C1=CCN(S(=O)(=O)c2ccc(C)cc2)C1c1cccc(C)c1 (configuration not stated)	-	-	0	-	-	-
COC(=O)c1ccncc1N	0	0	0	0	0	-
COc1ccc(C(=O)c2ccccc2O)c(O)c1	0	0	0	0	17.4	0
NNC(=O)c1ccc2nc(-c3ccc(Br)cc3)cn2c1	0	0	0	0	21.7	0
O=C(CCCN1C(=O)C(=Cc2ccc3c(c2)OCO3)SC1=S)Nc1ccc(C(=O)O)c(O)c1	-	-	0	-	-	-
C1C2CC3C1C3C2=NN=C1C2CC3C(C2)C13	-	-	0	-	-	-
COc1cc(S(=O)(=O)N2CCCCC2)ccc1NC(=O)c1ccccc1Cl	0	0	0	0	0	-
COC(=O)c1ccccc1NC(=S)NC(=O)c1ccc(C)cc1	0	0	0	0	0	-
COc1ccc(NC(=O)C2(C)CCCN(C(C)C)C2)cc1F (configuration not stated)	-	-	0	-	-	-
Cc1ccc(S(=O)(=O)Nc2ccc3c4c(cccc24)CC3)c(C)c1	0	0	0	0	0	-
CCCCN(C)CCC(=O)Nc1ccc(F)c(F)c1	0	0	0	0	17.1	0
COc1ccccc1CNc1nc(NCc2ccccc2F)c2sccc2n1	-	-	0	-	-	-
CCc1cc(C(=O)N/N=C/c2ccc(OC)cc2)c2ccccc2n1	0	0	0	0	18.5	0
CC1CCCCN1C(=O)c1cc(Cl)ccc1[N+](=O)[O-] (configuration not stated)	0	0	0	0	20	0
COc1ccc(CN(C)CC(=O)Nc2ccc(SC(F)F)cc2)cc1OC	0	0	0	0	20	0
Nc1[nH]c(C(=O)c2ccccc2)c(-c2ccccc2C(F)(F)F)c1C(=O)NCCc1c[nH]c2ccccc12	-	-	0	-	-	-
Nc1c(S(=O)(=O)O)cc(NC(=O)c2ccccc2)c2c1C(=O)c1ccccc1C2=O	0	0	0	0	34.9	0
O=[N+]([O-])c1ccc2[nH]c(O)c(N=Nc3ccc(F)cc3)c2c1	0	0	0	0	0	-
CCOC(=O)CC1C(=O)NCCN1C(=O)c1ccc(C)cc1 (configuration not stated)	0	0	0	0	0	-

Screening data: PubChem BioAssay, several laboratories
